The text below walks through data of publication PMC8384837, “Expanding the binding specificity for RNA recognition by a PUF domain”.

What all share (experiment): yeast three-hybrid, YBZ-1, SC-Leu-His + 0.5 mM 3-AT, 4 days
Holding throughout (details): tags: N-Gal4 AD-HA kept; label: inside an RPR1-promoter hybrid RNA with tandem MS2 sites; ssRNA

Assay [1] concerns the target PUM1 PUF domain R1-RLN (Homo sapiens, UniProt Q14671 828-1176, S863R;R864L;Q867N). The gist of the method:
(§1)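 The interaction score is the logarithmic change in variant frequency from input to selection. It uses log2, with a pseudocount of 1 for absent variants, and frequencies came from PCR-amplified, Illumina-sequenced repeat regions. The libraries were Pumilio-1 PUF domains randomized at the three base-contacting residues per repeat, co-expressed with matching RNA elements in strain YBZ-1 (LexA–MS2 coat fusion, HIS3 reporter). Plating lasted four days on SC-Leu (input) or SC-Leu-His + 0.5 mM 3-AT (selection).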

For assay [2], the target named is PUM1 PUF domain R1-KFM (Homo sapiens, UniProt Q14671 828-1176, S863K;R864F;Q867M). In a few lines: as §1
Assay [3] concerns the target PUM1 PUF domain R3-FRT (Homo sapiens, UniProt Q14671 828-1176, C935F;Q939T). In a few lines:
as §1

The target in assay [4] is PUM1 PUF domain R5-AYY (Homo sapiens, UniProt Q14671 828-1176, C1007A;R1008Y;Q1011Y). The gist of the method:
as §1

The target in assay [5] is PUM1 PUF domain R5-SKR (Homo sapiens, UniProt Q14671 828-1176, C1007S;R1008K;Q1011R). In a few lines: as §1
For assay [6], the target named is PUM1 PUF domain R5-RNV (Homo sapiens, UniProt Q14671 828-1176, C1007R;R1008N;Q1011V). The gist of the method:
as §1

For assay [7], the target named is PUM1 PUF domain R5-DHG (Homo sapiens, UniProt Q14671 828-1176, C1007D;R1008H;Q1011G). In a few lines:
as §1

Assay [8] addresses PUM1 PUF domain R5-MHS (Homo sapiens, UniProt Q14671 828-1176, C1007M;R1008H;Q1011S). The gist of the method: as §1
The target in assay [9] is PUM1 PUF domain R7-GNG (Homo sapiens, UniProt Q14671 828-1176, S1079G;E1083G). In a few lines:
as §1

In assay [10] the target is PUM1 PUF domain R3-RSA (Homo sapiens, UniProt Q14671 828-1176, C935R;R936S;Q939A). The gist of the method:
as §1

Sequence of PUM1 PUF domain R5-MHS (Q14671 828-1176 C1007M/R1008H/Q1011S): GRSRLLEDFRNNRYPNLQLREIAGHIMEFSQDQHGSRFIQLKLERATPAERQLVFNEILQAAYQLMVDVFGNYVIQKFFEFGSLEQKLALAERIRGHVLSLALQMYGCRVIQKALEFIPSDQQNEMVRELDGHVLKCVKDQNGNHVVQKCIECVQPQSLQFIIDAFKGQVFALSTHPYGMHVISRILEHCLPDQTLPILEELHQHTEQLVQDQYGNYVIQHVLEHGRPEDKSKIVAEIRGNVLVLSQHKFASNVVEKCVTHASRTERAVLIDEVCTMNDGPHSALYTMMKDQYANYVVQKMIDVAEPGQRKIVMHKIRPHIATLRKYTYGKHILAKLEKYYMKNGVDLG
Sequence of PUM1 PUF domain R1-RLN (Q14671 828-1176 S863R/R864L/Q867N): as the sequence (Q14671 828-1176 C1007M/R1008H/Q1011S) above, with S36R, R37L, Q40N, M180C, H181R, S184Q counted along it
Sequence of PUM1 PUF domain R5-RNV (Q14671 828-1176 C1007R/R1008N/Q1011V): as the sequence (Q14671 828-1176 C1007M/R1008H/Q1011S) above, with M180R, H181N, S184V counted along it
Sequence of PUM1 PUF domain R7-GNG (Q14671 828-1176 S1079G/E1083G): as the sequence (Q14671 828-1176 C1007M/R1008H/Q1011S) above, with M180C, H181R, S184Q, S252G, E256G counted along it
Sequence of PUM1 PUF domain R5-DHG (Q14671 828-1176 C1007D/R1008H/Q1011G): as the sequence (Q14671 828-1176 C1007M/R1008H/Q1011S) above, with M180D, S184G counted along it
Sequence of PUM1 PUF domain R1-KFM (Q14671 828-1176 S863K/R864F/Q867M): as the sequence (Q14671 828-1176 C1007M/R1008H/Q1011S) above, with S36K, R37F, Q40M, M180C, H181R, S184Q counted along it
Sequence of PUM1 PUF domain R3-FRT (Q14671 828-1176 C935F/Q939T): as the sequence (Q14671 828-1176 C1007M/R1008H/Q1011S) above, with C108F, Q112T, M180C, H181R, S184Q counted along it
Sequence of PUM1 PUF domain R5-AYY (Q14671 828-1176 C1007A/R1008Y/Q1011Y): as the sequence (Q14671 828-1176 C1007M/R1008H/Q1011S) above, with M180A, H181Y, S184Y counted along it
Sequence of PUM1 PUF domain R5-SKR (Q14671 828-1176 C1007S/R1008K/Q1011R): as the sequence (Q14671 828-1176 C1007M/R1008H/Q1011S) above, with M180S, H181K, S184R counted along it
Sequence of PUM1 PUF domain R3-RSA (Q14671 828-1176 C935R/R936S/Q939A): as the sequence (Q14671 828-1176 C1007M/R1008H/Q1011S) above, with C108R, R109S, Q112A, M180C, H181R, S184Q counted along it

Regarding “GGCUAGAACUAGUGGAUCCCCCGGCGCCCGGCGGCUCGAGCCCGGGUAAGUGUAAAUUGUCUGCAUGCCGCCGGGCGCCAUGCCUGCAGGUCGACUCUAGAAAACAUG”, in assay [1], the binding signal was 2.1 log2 enrichment (interaction score).
For “GGCUAGAACUAGUGGAUCCCCCGGCGCCCGGCGGCUCGAGCCCGGGUAAGUGUAAAUCGUCUGCAUGCCGCCGGGCGCCAUGCCUGCAGGUCGACUCUAGAAAACAUG”, the binding signal is 2.71 log2 enrichment (interaction score) in assay [1] and 4.3 log2 enrichment (interaction score) in assay [2].
With “GGCUAGAACUAGUGGAUCCCCCGGCGCCCGGCGGCUCGAGCCCGGGUAAGUGUAAGUAGUCUGCAUGCCGCCGGGCGCCAUGCCUGCAGGUCGACUCUAGAAAACAUG”, the binding signal in assay [3] was 4.75 log2 enrichment (interaction score).
Take “GGCUAGAACUAGUGGAUCCCCCGGCGCCCGGCGGCUCGAGCCCGGGUAAGUGUAAAUAGUCUGCAUGCCGCCGGGCGCCAUGCCUGCAGGUCGACUCUAGAAAACAUG”: in assay [4], the binding signal was 3.24 log2 enrichment (interaction score).
Turning to “GGCUAGAACUAGUGGAUCCCCCGGCGCCCGGCGGCUCGAGCCCGGGUAAGUGUCAAUAGUCUGCAUGCCGCCGGGCGCCAUGCCUGCAGGUCGACUCUAGAAAACAUG”, the binding signal is 5.88 log2 enrichment (interaction score) in [5] and 2.8 log2 enrichment (interaction score) in assay [6].
Consider “GGCUAGAACUAGUGGAUCCCCCGGCGCCCGGCGGCUCGAGCCCGGGUAAGUGUUAAUAGUCUGCAUGCCGCCGGGCGCCAUGCCUGCAGGUCGACUCUAGAAAACAUG”, for which the binding signal is 2.58 log2 enrichment (interaction score) in [6], 4.67 log2 enrichment (interaction score) in assay [7] and 5.58 log2 enrichment (interaction score) in assay [8].
Turning to “GGCUAGAACUAGUGGAUCCCCCGGCGCCCGGCGGCUCGAGCCCGGGUAAGUUUAAAUAGUCUGCAUGCCGCCGGGCGCCAUGCCUGCAGGUCGACUCUAGAAAACAUG”, in [9], the binding signal is 5.55 log2 enrichment (interaction score).
In the case of “GGCUAGAACUAGUGGAUCCCCCGGCGCCCGGCGGCUCGAGCCCGGGUAAGUGUAAUUAGUCUGCAUGCCGCCGGGCGCCAUGCCUGCAGGUCGACUCUAGAAAACAUG”, the binding signal in [10] is 3.54 log2 enrichment (interaction score).
Regarding “GGCUAGAACUAGUGGAUCCCCCGGCGCCCGGCGGCUCGAGCCCGGGUAAGUGUGAAUAGUCUGCAUGCCGCCGGGCGCCAUGCCUGCAGGUCGACUCUAGAAAACAUG”, the binding signal in [8] was 2.4 log2 enrichment (interaction score).
